Activity calls are given as the source filed them. How the source made its calls: active means hit-call score of the fitted dose curve at least 0.9, where 1 is the maximum; inactive means score below 0.9.

The record followed here is PubChem BioAssay (EPA / NIEHS).

The assay in a line: CEETOX_H295R_CORTISOL: CeeTox H295R High-throughput Steroidogenesis Assay for Cortisol (AID 2283438).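 Further: cortisol secreted into medium quantified by LC-MS/MS.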 The conditions noted are these: actives raise or lower the signal. As for the experimental part:
CEETOX_H295R is a cell-based, multiplexed-readout assay that uses H295R, a human adrenal gland cell line, with measurements taken at 48 hours after chemical dosing in a 96-well plate.CEETOX_H295R_CORTISOL is one of 23 assay component(s) measured or calculated from the CEETOX_H295R assay. It is designed to make measurements of hormone induction, a form of inducible reporter, as detected with absorbance signals by HPLC-MS-MS technology.Data from the assay component CEETOX_H295R_CORTISOL was analyzed into 1 assay endpoint. This assay endpoint, CEETOX_H295R_CORTISOL, was analyzed with bidirectional fitting relative to DMSO as the negative control and baseline of activity. Using a type of inducible reporter, gain or loss-of-signal activity using HPLC-MS-MS was used to understand synthesis of Cortisol in H295R cell line at 48hr of chemical exposure. To generalize the intended target to other relatable targets, this assay endpoint is annotated to the steroid hormone intended target family, where the subfamily is glucocorticoids.
Cell culture and media preparation procedures were conducted in accordance with OECD Test No. 456 guidelines, with minor modifications. H295R cells (ATCC CRL-2128) were expanded for 5 passages and frozen in batches in liquid nitrogen. Prior to the steroidogenesis assay, H295R cells were thawed and passed at least 4 times. The maximum passage was 10. Cells were maintained in a 1:1 mixture of DMEM/F12 supplemented with 5ml/L ITS+ Premix (BD Bioscience) and 12.5 ml/L Nu-Serum (BD Bioscience). After seeding cells into 96-well plates at 50-60% confluency, cells were allowed to adhere overnight. Prior to chemical testing, culture medium was replaced with 175 uL medium containing 10 uM forskolin to stimulate steroidogenesis for 48 hours. Following prestimulation, forskolin medium was replaced with medium containing test chemical solubilized in DMSO (ensuring a final concentration of 0.1% DMSO). Test chemicals were incubated for 48 hours, then the medium was removed and split into 2 vials containing approximately 75uL each, and stored at -80 C prior to hormone analysis. For steroid quantification, media samples were shipped to OpAns, LLC (Durham, NC) on dry ice, and samples were thawed to room temperature prior to liquid-liquid extraction. Steroid hormones were extracted from media samples using methyl tertbutyl ether (MTBE). An extra derivatization with dansyl chloride was included for estrogen (estrone and estradiol) detection only. Steroid hormones were separated by HPLC, eluted using a reverse phase C18 gradient with electrospray positive ionization, followed by quantification by tandem mass spectrometry (MS/MS). Data were acquired on a MassHunter Workstation Acquisition version B03.01 (Agilent Technologies, Inc.) and processed using MassHunter Quantitative Analysis for QQQ. Accuracy was determined for each hormone analyte from 3 standards to determine upper and lower limits of quantification (ULOQ and LLOQ, respectively) using a 7-point standard curve. Precision and accuracy of the extraction and quantification methods were calculated as the percent relative standard deviation (%RSD) of the spiked standards and percent spiked standard recovered, respectively. The goal was to achieve 100% accuracy (i.e., recover all spiked-in standard at quantification with minimal loss during run time) and good precision (i.e., have %RSD <15% to ensure reproducibility). Test medium was removed following chemical exposure, and cell viability was evaluated in the same wells by MTT. MTT procedures were as follows: after removal of test medium, 500 uL of 0.5 mg/ml of 3-[4,5-dimethylthiazol-2-y]2,5-diphenyltetrazoliumbromide solution was added to the cells. Following a 4-hour incubation at 37 C and 5% CO2 to allow formazan-crystal formation, the MTT solution was removed and blue formazan salt crystals were solubilized using 500uL anhydrous isopropanol with shaking for 20 minutes. […]
Take `CCN1CN(CC)CN(CC)C1`: the compound was called inactive. Turning to `O=C(OCc1ccccc1)c1ccc(O)cc1`, the AC50 (in general, the concentration at which the activity in the assay is half-maximal) is 36.9 µM (active).

`O=C(O)c1cc(O)c2ccccc2c1O`: the compound was called inactive. With `C=CC(=O)OCCCCCCOC(=O)C=C`, the compound was called inactive.

Turning to `CC(C)(c1ccccc1)c1ccc(Nc2ccc(C(C)(C)c3ccccc3)cc2)cc1`, the AC50 was 9.95 µM (active). Regarding `CCOC(=O)C1=NN(c2ccc(Cl)cc2Cl)C(C)(C(=O)OCC)C1` (stereo unspecified), the outcome was inactive. As for `CC(C)(C)NC(=O)[C@H]1CC[C@H]2[C@@H]3CC[C@H]4NC(=O)C=C[C@]4(C)[C@H]3CC[C@]12C`, the AC50 was 36.3 µM (active). Take `COc1ccc(C(=O)c2ccccc2)c(O)c1`: the result was inactive. Turning to `C=C[C@@]1(C)CC(=O)[C@]2(O)[C@@]3(C)[C@@H](O)CCC(C)(C)[C@@H]3[C@H](O)[C@H](OC(C)=O)[C@@]2(C)O1`, the AC50 is 0.726 µM (active). Consider `COc1ccc(-c2coc3cc(O)cc(O)c3c2=O)cc1`, for which the AC50 is 3.65 µM (active). `CN(C)c1ccc2nc3ccc(=[N+](C)C)cc-3sc2c1`: the outcome was inactive.
